CYP2C9 act: human CYP2C9 activators, primary screen, biochemical, luminescence; Cytochrome P450 2C9 (Homo sapiens), P11712; recombinant CYP2C9, luciferin-H conversion; stronger effect = higher value; factor 1 = untreated enzyme, 0 = blocked; activation factor at 5 µM; 96,000 compounds, 1.4% hits; AID 1024, 2008;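 active means activation factor of 2 or more for CYP2C9 at a 5 µM dose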
CYP2C19 inh: blockers of cytochrome P450 2C19 activity – biochemical, luminescence, ADME assay, primary screen | AID 778, 2007 | inhibition, % at 5 µM | P33261 | 96,000 compounds, 21% hits | CYP2C19 Supersomes, luciferin-H EGE luminescence, 30 min;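 active means CYP2C19 inhibition above a set limit at 5 µM in the primary screen, cut at about 50% in these data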
Cav3 T inh: Cav3.2 calcium influx blockers – cell-based, Fluo-4 calcium fluorescence, FDSS, MLSMR library, primary screen. Voltage-dependent T-type calcium channel subunit alpha-1H (Homo sapiens), O95180. Cav3.2-expressing cells; stronger effect = lower value. B-score at 10 µM. 100,000 compounds, 4% hits;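 active means single-dose well whose peak fluorescence ratio is a statistical outlier from its plate by either plate-standardised score or position-corrected B-score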
Target sequence (O95180 whole entry, looked up): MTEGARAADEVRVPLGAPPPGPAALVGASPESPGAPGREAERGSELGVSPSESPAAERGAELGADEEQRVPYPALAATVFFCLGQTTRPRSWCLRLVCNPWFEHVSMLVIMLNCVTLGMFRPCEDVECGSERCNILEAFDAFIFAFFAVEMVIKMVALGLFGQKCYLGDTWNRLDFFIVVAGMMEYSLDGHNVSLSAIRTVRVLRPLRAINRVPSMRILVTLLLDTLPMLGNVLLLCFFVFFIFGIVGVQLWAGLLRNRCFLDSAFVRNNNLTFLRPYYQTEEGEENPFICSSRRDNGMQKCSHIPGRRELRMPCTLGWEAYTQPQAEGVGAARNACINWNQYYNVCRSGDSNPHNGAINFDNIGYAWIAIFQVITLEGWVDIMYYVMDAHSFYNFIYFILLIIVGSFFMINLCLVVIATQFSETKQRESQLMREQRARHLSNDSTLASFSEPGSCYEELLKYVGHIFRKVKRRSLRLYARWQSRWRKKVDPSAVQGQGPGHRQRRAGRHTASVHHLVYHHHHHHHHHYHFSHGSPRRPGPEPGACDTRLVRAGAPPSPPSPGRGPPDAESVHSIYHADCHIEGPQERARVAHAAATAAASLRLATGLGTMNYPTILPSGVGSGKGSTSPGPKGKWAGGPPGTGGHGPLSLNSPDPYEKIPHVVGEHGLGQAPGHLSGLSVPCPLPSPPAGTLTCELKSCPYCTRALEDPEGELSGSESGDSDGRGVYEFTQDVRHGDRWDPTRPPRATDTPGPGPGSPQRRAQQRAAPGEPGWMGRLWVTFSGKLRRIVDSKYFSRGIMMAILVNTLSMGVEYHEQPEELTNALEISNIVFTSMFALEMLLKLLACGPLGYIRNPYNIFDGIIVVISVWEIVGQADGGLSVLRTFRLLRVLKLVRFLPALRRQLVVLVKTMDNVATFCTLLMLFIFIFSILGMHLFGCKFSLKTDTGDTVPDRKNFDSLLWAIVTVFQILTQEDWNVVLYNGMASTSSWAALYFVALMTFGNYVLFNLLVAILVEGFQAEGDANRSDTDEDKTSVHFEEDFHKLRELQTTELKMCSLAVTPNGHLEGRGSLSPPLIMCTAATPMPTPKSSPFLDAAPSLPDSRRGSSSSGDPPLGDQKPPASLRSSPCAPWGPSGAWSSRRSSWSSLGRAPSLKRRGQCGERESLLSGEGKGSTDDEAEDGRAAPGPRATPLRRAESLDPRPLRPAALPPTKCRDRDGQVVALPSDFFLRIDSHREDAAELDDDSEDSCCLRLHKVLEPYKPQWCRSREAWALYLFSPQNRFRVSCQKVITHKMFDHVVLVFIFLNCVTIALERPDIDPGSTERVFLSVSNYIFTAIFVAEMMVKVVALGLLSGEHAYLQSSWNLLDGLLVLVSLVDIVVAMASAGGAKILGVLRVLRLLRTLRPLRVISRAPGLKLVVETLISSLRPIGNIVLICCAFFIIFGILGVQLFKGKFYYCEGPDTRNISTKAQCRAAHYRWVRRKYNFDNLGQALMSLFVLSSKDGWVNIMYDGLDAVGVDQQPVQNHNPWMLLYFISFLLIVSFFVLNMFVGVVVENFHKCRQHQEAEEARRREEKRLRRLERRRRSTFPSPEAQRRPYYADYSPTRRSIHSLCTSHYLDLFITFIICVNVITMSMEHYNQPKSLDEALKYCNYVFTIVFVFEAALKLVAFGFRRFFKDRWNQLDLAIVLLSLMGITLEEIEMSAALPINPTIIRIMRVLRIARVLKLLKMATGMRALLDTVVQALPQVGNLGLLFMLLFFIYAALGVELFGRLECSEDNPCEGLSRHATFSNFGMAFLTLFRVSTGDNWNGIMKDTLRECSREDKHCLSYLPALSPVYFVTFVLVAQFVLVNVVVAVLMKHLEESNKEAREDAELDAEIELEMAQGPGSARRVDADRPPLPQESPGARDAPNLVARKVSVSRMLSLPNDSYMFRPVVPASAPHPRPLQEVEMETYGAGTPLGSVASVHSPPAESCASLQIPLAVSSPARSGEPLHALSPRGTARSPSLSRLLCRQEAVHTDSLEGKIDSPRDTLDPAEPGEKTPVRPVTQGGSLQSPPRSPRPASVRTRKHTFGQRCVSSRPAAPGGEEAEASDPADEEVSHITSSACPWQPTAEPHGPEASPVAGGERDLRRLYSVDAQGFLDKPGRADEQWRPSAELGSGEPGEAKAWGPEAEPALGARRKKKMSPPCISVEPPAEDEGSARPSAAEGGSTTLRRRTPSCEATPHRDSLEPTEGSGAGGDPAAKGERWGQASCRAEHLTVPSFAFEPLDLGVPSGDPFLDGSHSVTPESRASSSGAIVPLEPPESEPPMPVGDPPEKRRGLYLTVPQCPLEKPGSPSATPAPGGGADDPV
CYP2C19 activ: human CYP2C19 activators, primary screen, biochemical, luminescence; recombinant CYP2C19, luciferin-H EGE luminescence; stronger effect = higher value; 0 = fully inhibited enzyme, 1 = untreated enzyme; activation factor at 5 µM; Cytochrome P450 2C19 (Homo sapiens), P33261; 96,000 tested, under 10 active;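 active means activation factor of at least 2 at 5 µM in the primary screen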
CYP2C9 inhib: blockers of cytochrome P450 2C9 activity – biochemical, luminescence, ADME assay, primary screen; P11712; AID 777, 2007; CYP2C9 Supersomes, luciferin-H conversion; 96,000 compounds, 20% hits; inhibition, % at 5 µM;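 active means blocking of liver enzyme CYP2C9 beyond about 50% at 5 µM, limit read from the data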
Of the large screens only hits and unclear results are named; the others gave an inactive call. The list is not random: actives were taken first. Their share in the collection is about 27%.

O=C(CSc1ccccc1)Nc1ccc(S(=O)(=O)NCC2CCCO2)cc1 (stereo unspecified)	CYP2C9 inhib 90.9
Cc1ccc(S(=O)(=O)N2Cc3ccccc3CC2C(=O)Nc2ccc3c(c2)OCO3)cc1 (stereo unspecified)	CYP2C19 inh 98, Cav3 T inh -4.5, CYP2C9 inhib 97
COc1ccc(CCNC(=O)CNS(=O)(=O)c2ccc(Br)s2)cc1OC	none
CCOc1ccc(C2OC34CCCCC3C(C#N)(C#N)C2(C#N)C(=N)O4)cc1OC (stereo unspecified)	none
O=c1oc(-c2cccc(S(=O)(=O)N3CCOCC3)c2)nc2ccccc12	none
N#Cc1cn(CCOc2ccccc2F)c2ccccc12	CYP2C19 inh 98, CYP2C9 inhib 100
Oc1[nH]c2ccccc2c1C=Nc1ccc2c(c1)OCCO2	none
Cn1c(CSCc2ccccc2Cl)nnc1SCC(=O)Nc1nccs1	CYP2C9 inhib 61
CSCCC(NS(=O)(=O)c1ccc2c(c1)oc(=O)n2C)C(=O)NC1CCCCC1 (stereo unspecified)	CYP2C19 inh 72
CCC(C)[C@H](N)c1cn([C@@H](Cc2ccc(O)cc2)C(=O)N2CCNCC2)nn1 (stereo partly specified)	none (no result: CYP2C9 act, CYP2C19 inh, CYP2C19 activ, CYP2C9 inhib)
Cc1ccc(N2C(=O)CC(Sc3nc4ccccc4o3)C2=O)cc1Cl (stereo unspecified)	none
COC(=O)C(NC(C)=O)(Nc1ccccn1)C(F)(F)F (stereo unspecified)	CYP2C9 inhib 50
Cc1ccc(OCCn2c(CCCO)nc3ccccc32)cc1	CYP2C19 inh 59
CC(C(=O)NC1CCCC1)N(C(=O)c1ccc(-c2ccccc2)[nH]1)c1ccccc1F (stereo unspecified)	CYP2C19 inh 69.5, Cav3 T inh -6.01, CYP2C9 inhib 61.2
COc1ccc2[nH]c3c(NCc4ccco4)ncnc3c2c1	none
COCCCn1cc(C(=O)c2cc(OC)ccc2OCC(=O)Nc2cc(C)on2)cc(C#N)c1=O	CYP2C19 inh 50, CYP2C9 inhib 57
CCCc1cc(=O)[nH]c(SCC(=O)NC)n1	none
COC(=O)CC1=NC(=O)CS1	none
Cn1c(C(=O)NC2CCCCC2)cc2sccc21	CYP2C19 inh 55
N=c1c2c(ncn1CCN1CCOCC1)Oc1ccc3ccccc3c1C2c1ccccc1 (stereo unspecified)	none
Cc1cc(C)cc(NC(=O)C2CCCN(S(=O)(=O)c3cnc[nH]3)C2)c1 (stereo unspecified)	CYP2C19 inh 80.9, CYP2C9 inhib 92.9
Cc1nc2c(C(=O)NCCc3ccccc3)c[nH]n2c(=O)c1Cl	CYP2C9 inhib 64
COc1ccc(-c2[nH]ncc2-c2cnc(C)s2)c(O)c1	CYP2C19 inh 90.5
Cc1ccc(Cn2ncc3c(N4CCN(c5ccccc5C)CC4)ncnc32)cc1	CYP2C19 inh 60, Cav3 T inh -5.6, CYP2C9 inhib 74
C#Cc1ccc([C@@H]2C=C(C(=O)NCc3ccccc3)O[C@H](OCC)[C@H]2CCCO)cc1	none (no result: CYP2C9 act, CYP2C19 inh, CYP2C19 activ, CYP2C9 inhib)
CCCCCC(=O)N1CC2(CC(c3cccc(NC(=O)CC)c3)=NO2)C[C@H]1C(N)=O (stereo partly specified)	none (no result: CYP2C9 act, CYP2C19 inh, CYP2C19 activ, CYP2C9 inhib)
CCSCc1nnc(SCC(=O)Nc2nc3ccccc3s2)n1C	CYP2C9 inhib 63
CCOc1ccc(NC(=O)CC2C(=O)N(c3ccccc3)C(=S)N2Cc2ccccn2)cc1 (stereo unspecified)	none
c1ccc(SCc2nc3ccccc3[nH]2)nc1	CYP2C19 inh 90.4
CCCCC1=CC2=CC(=O)C(C)(OC(=O)c3ccc(Cl)nc3)C(=O)C2=CO1 (stereo unspecified)	none (no result: CYP2C9 act, CYP2C19 inh, CYP2C19 activ, CYP2C9 inhib)
COCCCn1c(SCC(=O)NC2CCCC2)nnc1-c1ccco1	none
Cc1ccccc1S(=O)(=O)Cc1ccc(C(=O)NCCN2CCN(Cc3ccccc3)CC2)o1	none

Source: PubChem
